Consider 22 compounds from PubChem BioAssay (NCATS).

Unmarked numbers belong to inactive results. Inconclusive results are not listed. The source made the active and inactive calls. Unless noted, calls follow the shape of the dose curve; as a rule, active = well fitted curve in the direction sought with a large enough effect; inconclusive = small, poorly fitted or top-dose-only effect, or another doubt; inactive = no such curve, though single readings can be large; an effect the other way counts as inactive or inconclusive.

The test system of one assay is Es-2. Kind of assay: Primary qHTS to identify gynecologic anti-cancer compounds using libraries of approved drugs and bioactive compounds (AID 1345084). Also: nearly all actives have a fitted effect of over 55% in size. Also: potency is read from the fitted curve at half-maximal effect. The following applies: Gynecologic cancer cell panel viability, ATPlite luminescence, 48 h; series mostly up to 57.5 µM. The essentials:
(§1)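 In this quantitative HTS, cell killing is estimated from loss of ATP-dependent luciferase light. Cells see five compound concentrations over a 48 h exposure.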
A general note: In qHTS, concentration-response curves come from the screen itself.

The test system of the next assay is Hek293T. The assay is described as above. The following applies: Gynecologic cancer cell panel viability, ATPlite luminescence, 48 h, control line for the selectivity index; series mostly up to 57.5 µM. The essentials: as §1
(In general: ATP-based viability assays read luminescence as a measure of living cells.)

Another assay deals with JEG-3. The description is as above. The following applies: Gynecologic cancer cell panel viability, ATPlite luminescence, 48 h; series mostly up to 57.5 µM. The essentials: as §1
The test system of another assay is OV90. The assay is described as above. As to conditions: Gynecologic cancer cell panel viability, ATPlite luminescence, 48 h; series mostly up to 57.5 µM. The essentials: as §1
Another assay concerns PA-1. The assay is described as above. As to conditions: Gynecologic cancer cell panel viability, ATPlite luminescence, 48 h; series mostly up to 57.5 µM. The essentials:
as §1

The next assay relates to SKOV3. Described as above. The following applies: Gynecologic cancer cell panel viability, ATPlite luminescence, 48 h; series mostly up to 57.5 µM. The essentials: as §1
The next assay concerns Tov-21-G. The description is as above. The following applies: Gynecologic cancer cell panel viability, ATPlite luminescence, 48 h; series mostly up to 57.5 µM. A digest of the protocol: as §1
A further assay concerns Tov112D. The description is as above. The following applies: Gynecologic cancer cell panel viability, ATPlite luminescence, 48 h; series mostly up to 57.5 µM. A digest of the protocol:
as §1

The nature of assay [1]: Drug repurposing screens with cells derived from glioblastoma tumor samples (AID 1345199). Also: nearly all actives have a fitted effect of over 40% in size. Also: potency is read from the fitted curve at half-maximal effect. As to activity, negative = cell killing: % is scaled to controls: 0 for no effect and ±100 for the full control effect. As to conditions: GBM patient neurospheres viability, ATP luminescence, 48 h. A digest of the protocol: (§2)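 Primary testing used CD133+ neurospheres from four GBM patients, seven concentrations, 48 h exposure and ATP-based viability; confirmation added three slower-growing patient lines.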

In another assay the test system is astro. The assay is described as above. As to conditions: viability, ATP luminescence, 48 h; series mostly up to 45.9 µM. A digest of the protocol: as §2
The next assay concerns HeLa. Kind of assay: Primary qHTS to identify gynecologic anti-cancer compounds using libraries of approved drugs and bioactive compounds (AID 1345084). Also: nearly all actives have a fitted effect of over 55% in size. Also: potency is read from the fitted curve at half-maximal effect. As to conditions: Gynecologic cancer cell panel viability, ATPlite luminescence, 48 h; series mostly up to 57.5 µM. A digest of the protocol:
as §1

In assay [2] the target is Nuclear receptor subfamily 1 group I member 2 (Rattus norvegicus) (UniProt Q9R1A7). Nature of the assay: qHTS assay for small molecule activators of the rat pregnane X receptor (rPXR) signaling pathway (AID 651751; call rule not given here; also: 0% is about no effect). As to conditions: rPXR reporter cells, luciferase (One-Glo), 24 h.
Chain of Nuclear receptor subfamily 1 group I member 2 (Rattus norvegicus) (Q9R1A7 whole entry, looked up): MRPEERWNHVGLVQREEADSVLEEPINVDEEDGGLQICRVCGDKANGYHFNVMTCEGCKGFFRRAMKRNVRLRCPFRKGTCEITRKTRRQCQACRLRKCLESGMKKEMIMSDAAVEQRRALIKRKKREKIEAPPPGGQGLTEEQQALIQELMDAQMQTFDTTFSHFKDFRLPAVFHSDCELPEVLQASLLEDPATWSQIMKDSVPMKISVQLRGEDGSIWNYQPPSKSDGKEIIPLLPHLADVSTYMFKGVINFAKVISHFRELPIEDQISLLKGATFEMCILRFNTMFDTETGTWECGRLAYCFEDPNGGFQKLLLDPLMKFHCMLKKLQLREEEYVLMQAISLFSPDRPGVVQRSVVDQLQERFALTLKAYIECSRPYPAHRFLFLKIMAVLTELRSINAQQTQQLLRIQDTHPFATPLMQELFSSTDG
Assay [3] is described as follows: qHTS assay to identify inhibitors of the type 1 interferon - major histocompatibility complex class I in skeletal muscle: Counter screen cell viability and HiBit confirmation (AID 1347412). Also: potency is read from the fitted curve at half-maximal effect; nearly all actives have a fitted effect of over 60% in size. As to conditions: iHSKM muscle cells + IFN-b, HiBiT or CellTiter-Glo, 24 h; Potency: HiBiT unless noted; Viability, at 45.9 µM (top of the series). The essentials: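 CRISPR HLA-B*08:01-HiBit immortalized human myoblasts (C25cl48) stimulated with 4 ng/ml IFN-beta and compounds (12-point 1:3, top 46 uM final) for 24 h at 37 C. Duplicate plates read by HiBit lytic luminescence or CellTiter Glo ATP.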

A short description of assay [4]: qHTS assay for small molecule activators of the human pregnane X receptor (PXR) signaling pathway (AID 720659; call rule not given here; also: 0% is about no effect).
[5] abbreviates: at 46.1 µM (top of the series), tumour line C.
The mark [6] stands for this setting: at 45.9 µM (top of the series), tumour line D.
Where [7] appears, read: at 20 µM (top of the series), tumour line C.
Where [8] appears, read: at 21.2 µM (top of the series), tumour line B.
The mark [9] stands for this setting: at 21.2 µM (top of the series), tumour line D.
[10] abbreviates: at 21.3 µM (top of the series), tumour line A.
Setting [11] is: at 45.9 µM (top of the series), tumour line B.
Where [12] appears, read: at 46 µM (top of the series), tumour line A.

For the compound `C#C[C@]1(OC(C)=O)CC[C@H]2[C@@H]3CCC4=C[C@@H](OC(C)=O)CC[C@@H]4[C@H]3CC[C@@]21C`, the Potency result in the assay with Es-2, in the assay on Hek293T, in the assay on JEG-3, in the assay with OV90, in the assay with PA-1 and in the assay with SKOV3 was “inactive” in each case. Further, the Potency result in the assay with Tov-21-G, in the assay with Tov112D and in the assay on astro was “inactive” each time. Moreover, the activity, negative = cell killing in [1] (setting [5]) is -26.2%. For the same compound, the Potency in assay [1] (tumour line A) is 10 µM (active); in assay [1] (tumour line D), 17.8 µM (active).
Consider `O=C(N/N=C/c1ccccc1O)c1ccncc1`, for which the Potency result with HeLa, in the assay with Hek293T, in the assay with JEG-3, in the assay on SKOV3 and with astro was “inactive” throughout. The activity, negative = cell killing in [1] (setting [6]) is 0.44%. Further, the Potency in [1] (tumour line B) was 17.8 µM (active).
For the compound `C[C@H](O)C(=O)Nc1c(I)c(C(=O)NC(CO)CO)c(I)c(C(=O)NC(CO)CO)c1I`, the Potency result with Es-2, in the assay with HeLa, in the assay with JEG-3, in the assay on PA-1, in the assay on SKOV3 and with Tov-21-G was “inactive” throughout. For the same compound, in the assay with Tov112D, the Potency result is “inactive”. Moreover, the activity, negative = cell killing in assay [1] (setting [7]) was 2.37%; in [1] (setting [8]) it was -6.73%; in [1] (setting [9]), -12.3%; in assay [1] (setting [10]) it was -8%.
As for `CN(C)C(=S)SC(=S)N(C)C`, the Potency entry in the assay on Es-2, in the assay with HeLa, with JEG-3 and in the assay with astro was “inactive” throughout. Besides, the Potency was 7.94 µM (active) in the assay on OV90, 11.2 µM (active) in the assay on SKOV3, 8.91 µM (active) in the assay with Tov-21-G and 28.2 µM (active) with Tov112D. In addition, the activity, negative = cell killing in assay [1] (setting [11]) was -2.75%; in assay [1] (setting [6]) it was -2.32%; in [1] (setting [12]), -14.5%; in assay [1] (setting [5]) it was -7.02%. In assay [2], the max response was -1.67%.
As to `COc1cccc2c1C(=O)c1c(O)c3c(c(O)c1C2=O)C[C@@](O)(C(C)=O)C[C@@H]3O[C@H]1C[C@H](N)[C@H](O)[C@H](C)O1`, the Potency in the assay with Es-2 was 0.708 µM (active); in the assay on HeLa it was 4.47 µM (active); in the assay with OV90 it was 1.26 µM (active); in the assay on Tov112D it was 0.398 µM (active); with astro, 1.12 µM (active); in [3] it was 0.442 µM (active). In addition, the max response in assay [2] is -12.1%. In addition, in [4], the result was inactive.
On to `C=C(CC)C(=O)c1ccc(OCC(=O)O)c(Cl)c1Cl`, for which the Potency entry in the assay with Es-2, in the assay with HeLa, in the assay with JEG-3, with OV90, with PA-1 and in the assay on SKOV3 was “inactive” each time. Also, in [1] (setting [5]), the activity, negative = cell killing was 1.71%. Also, the max response in [2] is -15%. Further, the outcome in assay [4] was inactive.
With `CCCCCCCCCCOCC(O)CN` (configuration not stated), the Potency entry in the assay on HeLa, in the assay with Hek293T, in the assay on JEG-3, with PA-1, in the assay on Tov-21-G and in the assay with Tov112D was “inactive” in each case. Also, the Potency in the assay with astro was 28.2 µM (active).
In the case of `O=C1[C@H]2CCCC[C@H]2C(=O)N1CCCCN1CCN(c2nsc3ccccc23)CC1`, the Potency result in the assay with Es-2, in the assay on HeLa, in the assay with JEG-3, in the assay on PA-1, in the assay on SKOV3 and with Tov-21-G was “inactive” in each case. Besides, the Potency entry in the assay on Tov112D and in the assay on astro was “inactive” throughout.
As to `CNCC[C@@H](Oc1ccccc1C)c1ccccc1`, the Potency entry in the assay on HeLa, in the assay with Hek293T, with JEG-3, in the assay on OV90, in the assay with PA-1 and with Tov112D was “inactive” each time. For the same compound, the Potency result with astro was “inactive”.
Consider `Nc1ccc(C(=O)Nc2ccccc2N)cc1`, for which the Potency entry in the assay on Hek293T, with JEG-3, in the assay on SKOV3 and in the assay on Tov112D was “inactive” throughout. In addition, the Potency in the assay on PA-1 was 11.2 µM (active).
Turning to `CCOc1ccc(Cc2nccc3cc(OCC)c(OCC)cc23)cc1OCC`, the Potency result with HeLa, in the assay on JEG-3 and in the assay on Tov-21-G was “inactive” throughout. Moreover, the results for the Potency in the assay on OV90 and in the assay on SKOV3 were 7.08 µM (active) and 2.24 µM (active), respectively. Also, the activity, negative = cell killing in assay [1] (setting [7]) was 6.5%.
Regarding `CC(=O)N(O)CCCCCNC(=O)CCC(=O)N(O)CCCCCNC(=O)CCC(=O)N(O)CCCCCN`, the Potency entry with HeLa, in the assay on SKOV3, in the assay with Tov-21-G and with astro was “inactive” each time. Besides, the Potency in the assay on OV90 is 6.31 µM (active). The activity, negative = cell killing in assay [1] (setting [7]) was 5.11%; in assay [1] (setting [8]), -16.9%; in assay [1] (setting [9]), -9.85%; in assay [1] (setting [10]), -22.8%.
On to `COC(=O)[C@H]1[C@H]2C[C@H]3c4[nH]c5ccccc5c4CCN3C[C@H]2CC[C@@H]1O`, for which the activity, negative = cell killing in assay [1] (setting [11]) was -4.34%; in assay [1] (setting [6]), -13.5%; in assay [1] (setting [5]) it was 4.13%. The Potency entry in the assay with astro is “inactive”.
Turning to `CCCCCCCCCCCCCCCC[N+](C)(C)CCN(Cc1ccc(OC)cc1)c1ncccn1`, the Potency in the assay with PA-1 is 15.8 µM (active); in the assay with SKOV3, 20 µM (active); with Tov112D, 20 µM (active); in [1] (tumour line A), 8.91 µM (active); in assay [1] (tumour line B), 14.1 µM (active). In assay [1] (setting [7]), the activity, negative = cell killing was -23.1%.
`CCC(NC(C)C)C(O)c1ccc(O)c(O)c1` (configuration not stated): the activity, negative = cell killing in [1] (setting [11]) was -1.77%; in assay [1] (setting [6]) it was 12.5%; in assay [1] (setting [12]), -20.2%; in assay [1] (setting [5]), -19.2%. Moreover, the Potency entry in the assay with astro was “inactive”.
Turning to `N[C@@H](Cc1cnc[nH]1)C(=O)O`, the activity, negative = cell killing in [1] (setting [11]) is -11.3%; in assay [1] (setting [6]), -9.45%; in assay [1] (setting [5]), -12.5%. Also, in the assay with astro, the Potency entry is “inactive”.
On to `C1CCc2nnnn2CC1`, for which the activity, negative = cell killing in assay [1] (setting [11]) was -2.41%; in assay [1] (setting [6]) it was -3.11%; in assay [1] (setting [12]), -28.5%; in [1] (setting [5]) it was -27%. Besides, the Potency result in the assay on astro is “inactive”.
On to `CC(C)(C)CC(C)(C)c1ccc(O)c(Cc2ccc(Cl)cc2Cl)c1`, for which the Potency result in the assay with JEG-3, in the assay on OV90, in the assay with PA-1, with Tov-21-G and in the assay on Tov112D was “inactive” throughout. In addition, in the assay with astro, the Potency was 22.4 µM (active).
For `CN(C)/N=N/c1nc[nH]c1C(N)=O`, the Potency result with JEG-3 and in the assay with astro was “inactive” in each case. Also, the activity, negative = cell killing in [1] (setting [11]) was -24.8%; in assay [1] (setting [6]), -1.38%; in [1] (setting [12]), -11.7%; in assay [1] (setting [5]), -12%. The max response in assay [2] was -2.27%. In addition, the result in assay [4] was inactive.
`O=C(O)c1cc2cc(Cc3cccnc3)ccc2o1`: the results for the activity, negative = cell killing in [1] (setting [11]) and in assay [1] (setting [6]) were -16.4% and -17.6%, respectively. In addition, the Potency result in the assay with astro was “inactive”.
With `COc1cc(NS(C)(=O)=O)ccc1Nc1c2ccccc2nc2ccccc12`, the Potency with astro is 11.2 µM (active).
As for `Cc1ccccc1C(=O)Nc1ccc(C(=O)N2CCCC(N(C)C)c3ccccc32)cc1` (configuration not stated), the Potency result in the assay with JEG-3 and in the assay on OV90 was “inactive” throughout. In addition, the Potency with Tov112D is 8.91 µM (active).
